PubChem BioAssay (EPA / NIEHS)
Activity calls are given as the source filed them. The calls were made as follows: active = hit-call score of the fitted dose curve at least 0.9, where 1 is the maximum; inactive = score below 0.9.

Assays:
[1] = read-out: Interleukin-1 alpha (IL1a), IL1A (gene 3552); experiment: BSK_KF3CT_IL1a: BioMAP Diversity Plus: KF3CT Assay for Interleukin-1 alpha (IL1a) Biomarker Activity (AID 2283070); details: primary human keratinocytes with fibroblasts; actives raise or lower the signal
In short: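 Human keratinocyte plus foreskin fibroblast primary co-culture, sampled 24 h after chemical dosing. IL-1a measured by ELISA; responses fitted bidirectionally against DMSO baseline (negative control), so gain or loss of signal both count.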

[2] = read-out: TIMP metallopeptidase inhibitor 2 (TIMP2), TIMP2 (gene 7077); experiment: BSK_KF3CT_TIMP2: BioMAP Diversity Plus: KF3CT Assay for TIMP metallopeptidase inhibitor 2 (TIMP2) Biomarker Activity (AID 2283071); details: primary human keratinocytes with fibroblasts; actives raise or lower the signal
In short: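 Human primary keratinocyte/foreskin fibroblast co-culture dosed with chemical and sampled at 24 h. TIMP-2 levels quantified by ELISA; bidirectional fitting against DMSO negative control as baseline.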

[3] = read-out: Transforming growth factor beta 1 (TGFb1), TGFB1 (gene 7040); experiment: BSK_KF3CT_TGFb1: BioMAP Diversity Plus: KF3CT Assay for Transforming growth factor beta 1 (TGFb1) Biomarker Activity (AID 2283072); details: primary human keratinocytes with fibroblasts; actives raise or lower the signal
In short: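 Human keratinocyte plus foreskin fibroblast primary co-culture, dosed with chemical for 24 h. TGF-b1 quantified by ELISA. Activity fitted bidirectionally against DMSO negative control as baseline.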

[4] = read-out: C-C motif chemokine 2 (Homo sapiens) (UniProt P13500); experiment: BSK_KF3CT_MCP1: BioMAP Diversity Plus: KF3CT Assay for Monocyte Chemoattractant Protein 1 (MCP1/CCL2) Biomarker Activity (AID 2283073); details: primary human keratinocytes with fibroblasts; actives raise or lower the signal
In short: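 ELISA read-out of MCP-1, 24 h post-dose, in primary human skin keratinocytes co-cultured with fibroblasts. Parallel SRB staining monitors cytotoxicity; changes fitted both directions relative to DMSO.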

[5] = read-out: Matrix Metallopeptidase 9 (MMP9), MMP9 (gene 4318); experiment: BSK_KF3CT_MMP9: BioMAP Diversity Plus: KF3CT Assay for Matrix Metallopeptidase 9 (MMP9) Biomarker Activity (AID 2283074); details: primary human keratinocytes with fibroblasts; actives raise or lower the signal
In short: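 Keratinocyte plus foreskin fibroblast human primary skin co-culture was dosed with chemical and MMP-9 was quantified by ELISA 24 h later. Bidirectional curve fitting used DMSO as negative control and activity baseline.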

[6] = read-out: urokinase plasminogen activator (uPA), PLAU (gene 5328); experiment: BSK_KF3CT_uPA: BioMAP Diversity Plus: KF3CT Assay for urokinase plasminogen activator (uPA) Biomarker Activity (AID 2283075); details: primary human keratinocytes with fibroblasts; actives raise or lower the signal
In short: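 Human keratinocyte plus foreskin fibroblast primary co-culture exposed to chemical for 24 h. uPA levels were quantified by ELISA, and activity was fitted bidirectionally against a DMSO negative-control baseline.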

[7] = read-out: CD40, CD40 (gene 958); experiment: BSK_LPS_CD40: BioMAP Diversity Plus: LPS Assay for CD40 Biomarker Activity (AID 2283076); details: primary human HUVEC with PBMC; actives raise or lower the signal
In short: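 In the LPS system of human endothelial cells with peripheral blood mononuclear cells, CD40 levels were read by ELISA 24 h post-treatment. Signal changes in either direction were fitted against the DMSO baseline, with parallel SRB protein staining.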

[8] = read-out: E-selectin (Homo sapiens) (UniProt P16581); experiment: BSK_LPS_Eselectin: BioMAP Diversity Plus: LPS Assay for Eselectin Biomarker Activity (AID 2283077); details: primary human HUVEC with PBMC; actives raise or lower the signal
In short: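 E-selectin ELISA on LPS-stimulated endothelial cell/PBMC co-cultures, read 24 h post-treatment; gains and losses fitted against DMSO. Parallel SRB staining (0.1% SRB after 10% TCA fixation, 560 nm) flags overt cytotoxicity.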

[9] = read-out: Interleukin-8 (IL8), CXCL8 (gene 3576); experiment: BSK_LPS_IL8: BioMAP Diversity Plus: LPS Assay for Interleukin-8 (IL8) Biomarker Activity (AID 2283078); details: primary human HUVEC with PBMC; actives raise or lower the signal
In short: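 ELISA read-out of IL-8 after 24 h chemical treatment of LPS-activated endothelial/PBMC human primary co-cultures. Changes either up or down relative to DMSO; overt cytotoxicity checked by sulforhodamine B staining in parallel wells.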

[10] = BSK_LPS_SRB: Viability Assessment in the BioMAP Diversity Plus: LPS Assay (AID 2283079); details: primary human HUVEC with PBMC;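 also: total protein by sulforhodamine B absorbance as a cytotoxicity measure; measured one day after compound addition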
In short: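 SRB viability endpoint: cells fixed with 10% TCA, stained with 0.1% SRB, read at 560 nm, 24 h post-dose. HUVEC/PBMC co-culture; signal change in either direction scored relative to DMSO.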

[11] = read-out: Interleukin-1 alpha (IL1a), IL1A (gene 3552); experiment: BSK_LPS_IL1a: BioMAP Diversity Plus: LPS Assay for Interleukin-1 alpha (IL1a) Biomarker Activity (AID 2283080); details: primary human HUVEC with PBMC; actives raise or lower the signal
In short: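 Readout is IL-1a level by ELISA, 24 h post-dose, fitted as gain or loss relative to DMSO. System: LPS-activated human primary co-culture of vascular endothelium and peripheral blood mononuclear cells, with parallel SRB total-protein cytotoxicity.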

[12] = read-out: Monocyte Chemoattractant Protein-1 (MCP1), CCL2 (gene 6347); experiment: BSK_LPS_MCP1: BioMAP Diversity Plus: LPS Assay for Monocyte Chemoattractant Protein-1 (MCP1) Biomarker Activity (AID 2283081); details: primary human HUVEC with PBMC; actives raise or lower the signal
In short: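 Secreted MCP-1 read by ELISA at 24 h post-dosing in an LPS-activated co-culture of endothelial cells with peripheral blood mononuclear cells. Fits run in both directions, DMSO as baseline; parallel SRB staining tracks overt cytotoxicity.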

[13] = BSK_LPS_PGE2: BioMAP Diversity Plus: LPS Assay for Prostaglandin E2 (PGE2) Biomarker Activity (AID 2283082); details: primary human HUVEC with PBMC; actives raise or lower the signal;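 as to AC50: secreted prostaglandin E2 measured by ELISA in LPS-stimulated co-culture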
In short: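 HUVEC plus PBMC co-culture stimulated with LPS; secreted PGE2 quantified by ELISA 24 h after chemical dosing. Activity fitted bidirectionally against DMSO as negative control and baseline; parallel SRB total-protein staining served as cytotoxicity check.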

[14] = read-out: Macrophage colony-stimulating factor (MCSF), CSF1 (gene 1435); experiment: BSK_LPS_MCSF: BioMAP Diversity Plus: LPS Assay for Macrophage colony-stimulating factor (MCSF) Biomarker Activity (AID 2283083); details: primary human HUVEC with PBMC; actives raise or lower the signal
In short: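 Bidirectional fitting against DMSO was applied to M-CSF levels read by ELISA at 24 h post-dose. The system pairs human umbilical vein endothelium with peripheral blood mononuclear cells; parallel SRB staining tracked cytotoxicity.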

[15] = read-out: Tissue Factor, F3 (gene 2152); experiment: BSK_LPS_TissueFactor: BioMAP Diversity Plus: LPS Assay for Tissue Factor Biomarker Activity (AID 2283084); details: primary human HUVEC with PBMC; actives raise or lower the signal
In short: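 Compound was added to an endothelial cell/PBMC co-culture, and after 24 h tissue factor (CD142) was read by ELISA. Gain or loss of signal was fitted against a DMSO baseline, and parallel SRB staining (560 nm) tracked overt cytotoxicity.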

[16] = read-out: Tumor necrosis factor (Homo sapiens) (UniProt P01375); experiment: BSK_LPS_TNFa: BioMAP Diversity Plus: LPS Assay for Tumour Necrosis Factor alpha (TNFa) Biomarker Activity (AID 2283085); details: primary human HUVEC with PBMC; actives raise or lower the signal;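 as to AC50: TNFa protein level quantified by ELISA in the co-culture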
In short: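 Human umbilical vein endothelial cells co-cultured with PBMC were exposed to test chemical and TNFa measured by ELISA 24 h after dosing. Bidirectional curve fitting was done relative to DMSO as negative control and baseline.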

[17] = read-out: Vascular cell adhesion molecule 1 (VCAM1), VCAM1 (gene 7412); experiment: BSK_LPS_VCAM1: BioMAP Diversity Plus: LPS Assay for Vascular cell adhesion molecule 1 (VCAM1) Biomarker Activity (AID 2283086); details: primary human HUVEC with PBMC; actives raise or lower the signal
In short: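 Human umbilical vein endothelial cells co-cultured with peripheral blood mononuclear cells under LPS stimulation were exposed to test chemical for 24 h. VCAM-1 levels were then measured by ELISA, with bidirectional curve fitting relative to DMSO as negative control and baseline.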

[18] = read-out: CD38, CD38 (gene 952); experiment: BSK_SAg_CD38: BioMAP Diversity Plus: SAg Assay for CD38 Biomarker Activity (AID 2283087); details: primary human HUVEC with PBMC; actives raise or lower the signal
In short: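 Fluorescence ELISA of cell-surface CD38 served as the read-out, with either increase or decrease fitted against DMSO controls. Cells were a human umbilical vein endothelium plus PBMC co-culture under SEB/TSST-1 stimulation, measured 24 h after dosing.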

[19] = read-out: CD40, CD40 (gene 958); experiment: BSK_SAg_CD40: BioMAP Diversity Plus: SAg Assay for CD40 Biomarker Activity (AID 2283088); details: primary human HUVEC with PBMC; actives raise or lower the signal
In short: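 CD40 is measured by fluorescence ELISA in an endothelial/PBMC primary human co-culture at 24 h post-dose. Fitting is bidirectional, DMSO baseline. Parallel SRB staining (560 nm) flags cytotoxicity.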

[20] = read-out: CD69, CD69 (gene 969); experiment: BSK_SAg_CD69: BioMAP Diversity Plus: SAg Assay for CD69 Biomarker Activity (AID 2283089); details: primary human HUVEC with PBMC; actives raise or lower the signal
In short: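 Primary human vascular co-culture (umbilical vein endothelium with peripheral blood mononuclear cells) exposed to test chemical for 24 h. CD69 levels quantified by fluorescence ELISA; DMSO served as negative control for bidirectional fitting.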

Chain of Tumor necrosis factor (Homo sapiens) (P01375 whole entry, looked up): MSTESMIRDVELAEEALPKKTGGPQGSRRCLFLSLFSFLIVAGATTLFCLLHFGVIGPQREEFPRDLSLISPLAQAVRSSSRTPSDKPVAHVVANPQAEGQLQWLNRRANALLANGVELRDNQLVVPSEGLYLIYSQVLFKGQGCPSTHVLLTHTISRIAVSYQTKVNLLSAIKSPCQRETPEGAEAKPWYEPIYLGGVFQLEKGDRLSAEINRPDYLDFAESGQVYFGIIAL
Chain of E-selectin (Homo sapiens) (P16581 whole entry, looked up): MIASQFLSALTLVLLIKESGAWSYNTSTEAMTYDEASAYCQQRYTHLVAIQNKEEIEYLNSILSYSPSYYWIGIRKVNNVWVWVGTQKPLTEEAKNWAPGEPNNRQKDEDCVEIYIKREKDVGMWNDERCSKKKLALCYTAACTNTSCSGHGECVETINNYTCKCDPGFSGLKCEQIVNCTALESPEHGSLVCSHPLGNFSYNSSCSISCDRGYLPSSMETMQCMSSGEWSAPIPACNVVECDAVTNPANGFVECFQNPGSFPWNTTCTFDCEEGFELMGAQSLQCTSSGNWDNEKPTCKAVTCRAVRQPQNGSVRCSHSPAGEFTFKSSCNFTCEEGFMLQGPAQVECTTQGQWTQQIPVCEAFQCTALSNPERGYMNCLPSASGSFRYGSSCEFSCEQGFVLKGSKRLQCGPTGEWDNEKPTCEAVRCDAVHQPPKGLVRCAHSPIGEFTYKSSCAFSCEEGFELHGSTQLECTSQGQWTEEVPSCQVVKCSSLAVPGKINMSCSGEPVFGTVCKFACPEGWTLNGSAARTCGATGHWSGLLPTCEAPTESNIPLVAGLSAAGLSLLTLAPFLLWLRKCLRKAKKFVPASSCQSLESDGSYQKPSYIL

CCC(C)(C)c1ccc(O)cc1
outcome [1]: inactive | outcome [2]: inactive | outcome [3]: inactive | outcome [4]: inactive | outcome [5]: inactive | outcome [6]: inactive | outcome [7]: inactive | outcome [8]: inactive | outcome [9]: inactive | outcome [10]: inactive | outcome [11]: inactive | outcome [12]: inactive | outcome [13]: inactive | outcome [14]: inactive | outcome [15]: inactive | outcome [16]: inactive | outcome [17]: inactive | outcome [18]: inactive | outcome [19]: inactive | outcome [20]: inactive

CC(C)(C)c1ccc(O)cc1
outcome [1]: inactive | outcome [2]: inactive | outcome [3]: inactive | outcome [4]: inactive | outcome [5]: inactive | outcome [6]: inactive | outcome [7]: inactive | outcome [9]: inactive | outcome [10]: inactive | outcome [11]: inactive | outcome [12]: inactive | AC50 [13]: 3.65 µM (active) | outcome [14]: inactive | outcome [15]: inactive | outcome [16]: inactive | outcome [17]: inactive | outcome [18]: inactive | outcome [19]: inactive

CCOP(=S)(OCC)SCSCC
outcome [1]: inactive | outcome [2]: inactive | outcome [3]: inactive | outcome [4]: inactive | outcome [5]: inactive | outcome [6]: inactive | outcome [7]: inactive | outcome [8]: inactive | outcome [9]: inactive | outcome [10]: inactive | outcome [11]: inactive | outcome [12]: inactive | outcome [13]: inactive | outcome [14]: inactive | outcome [15]: inactive | outcome [16]: inactive | outcome [17]: inactive | outcome [18]: inactive | outcome [19]: inactive | outcome [20]: inactive

Nc1cc2c3c(c1)C(c1ccccc1)=N[C@@H](NC(=O)c1cccnc1)C(=O)N3CC2
outcome [1]: inactive | outcome [2]: inactive | outcome [3]: inactive | outcome [4]: inactive | outcome [5]: inactive | outcome [6]: inactive | outcome [7]: inactive | outcome [9]: inactive | outcome [10]: inactive | outcome [11]: inactive | outcome [12]: inactive | outcome [13]: inactive | outcome [14]: inactive | outcome [15]: inactive | AC50 [16]: 1.46 µM (active) | outcome [17]: inactive | outcome [18]: inactive | AC50 [19]: 3.97 µM (active)

CCOP(=S)(OCC)SCn1nnc2ccccc2c1=O
outcome [1]: inactive | outcome [2]: inactive | outcome [3]: inactive | outcome [4]: inactive | outcome [5]: inactive | outcome [6]: inactive | outcome [7]: inactive | outcome [9]: inactive | outcome [10]: inactive | outcome [11]: inactive | outcome [12]: inactive | outcome [13]: inactive | AC50 [14]: 20 µM (active) | outcome [15]: inactive | outcome [16]: inactive | outcome [17]: inactive | outcome [18]: inactive | outcome [19]: inactive

CC(Cc1ccc(OCC(=O)O)cc1)NCC(O)c1csc(C(F)(F)F)n1 (configuration not stated)
outcome [1]: inactive | outcome [2]: inactive | outcome [3]: inactive | outcome [4]: inactive | outcome [5]: inactive | outcome [6]: inactive | outcome [7]: inactive | outcome [8]: inactive | outcome [9]: inactive | outcome [10]: inactive | outcome [11]: inactive | outcome [12]: inactive | outcome [13]: inactive | outcome [14]: inactive | outcome [15]: inactive | outcome [16]: inactive | outcome [17]: inactive | outcome [18]: inactive | outcome [19]: inactive

Cc1ccc2c(c1N)C(=O)c1ccccc1C2=O
outcome [1]: inactive | AC50 [2]: 6.86 µM (active) | outcome [3]: inactive | outcome [4]: inactive | outcome [5]: inactive | outcome [6]: inactive | outcome [7]: inactive | outcome [9]: inactive | outcome [10]: inactive | outcome [11]: inactive | outcome [12]: inactive | outcome [13]: inactive | outcome [14]: inactive | AC50 [15]: 20 µM (active) | outcome [16]: inactive | outcome [17]: inactive | AC50 [18]: 12.6 µM (active) | outcome [19]: inactive | outcome [20]: inactive
